Shown are actives, neighbours in structure and some others; about 9.9% of the full set was active somewhere.
SW480 rereplic = inducers of DNA re-replication in SW480 colon cancer cells; SW480 DNA re-replication, Hoechst DNA content imaging, 48 h; Potency, µM (doses to about 46.1 µM), most hits filed as activators; hit rate 1.8% among 340,000; AID 624297; note: nearly all actives have a fitted effect of over 55% in size
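250 cells/well; 23 nL cpd via pin tool; 48 hr, 37 C, 5% CO2; Hoechst 40 min; imager read of total nuclear intensity, ex 405/em 500-530 nm.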
MCF10A rereplic = DNA re-replication induction in MCF 10a cells; AID 624296; MCF 10A DNA re-replication, Hoechst nuclear intensity, 48 h; Potency, µM (doses to about 46.1 µM), hits mostly activators; hit rate 2.9% among 350,000; note: nearly all actives have a fitted effect of over 50% in size
KB-V1 MDR tox = KB-V1 MDR subline cytotoxicity; KB-V1 MDR cells viability, CellTiter-Glo, 72 h; Potency, µM (series often up to 46.1 µM), hits mostly cytotoxic; hit rate 3.4% among 400,000; note: nearly all actives have a fitted effect of over 60% in size
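Potencies derive from concentration-effect curves fitted to normalized luminescence (CellTiter-Glo) of KB-V1 cells treated for 72 h at 37 degrees C in phenol-red-free DMEM containing 10% FBS.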
KB-3-1 cytotox = kills parental KB-3-1 adenocarcinoma cells; KB-3-1 viability, CellTiter-Glo ATP luminescence, 72 h; Potency, µM (doses to about 46.1 µM), usual class: cytotoxic; hit rate 1.4% among 400,000; note: nearly all actives have a fitted effect of over 60% in size
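Luminescent ATP read-out (CellTiter-Glo) measures survival of drug-naive KB-3-1 cells after 72 h compound exposure at 37 °C. Titration series was screened from lowest to highest concentration, with DMSO vehicle plates as background controls.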
IL1B secr inh = blocks inflammasome-driven IL-1 beta release; hit rate 4.7% among 360,000; THP-1 LPS/ATP IL-1B secretion, AlphaLISA, 16 h; hits give low values; activity change, % at 57.5 µM; in the data active = activity change below about -50%; inconclusive = mostly about -30% to -49%
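THP-1 cells pretreated 1 hr with compounds (up to 57.5 uM final), then stimulated with LPS (250 ng/mL final) plus ATP (1.25 mM final); secreted IL-1B measured by AlphaLISA after 16 hr, decreased signal indicating inhibition.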
Large screens that a line does not name were inactive. Unless noted, calls come from the whole dose curve; as a rule, active = well fitted curve in the direction sought with a large enough effect; inconclusive = small, poorly fitted or top-dose-only effect, or another doubt; inactive = no such curve, though single readings can be large; an effect the other way counts as inactive or inconclusive.

c1nc(N2CCCCCC2)c2[nH]cnc2n1	KB-V1 MDR tox 23.1µM
C=Cc1ccc(Cn2c(C(=O)O)c(CNCc3cc(OC)ccc3OC)c3ccc(C)cc32)cc1	none (no result: SW480 rereplic, MCF10A rereplic, IL1B secr inh)
Cc1ccc(S(=O)(=O)N2CN(Cc3ccco3)c3nc4ccccc4nc32)cc1	none
Cc1c(C(=O)Nc2ccc(F)c(Cl)c2)sc2nc3n(c(=O)c12)CCC3	KB-V1 MDR tox inconclusive (no result: SW480 rereplic, MCF10A rereplic, IL1B secr inh)
CC(=O)Nc1c(Cl)cnn(-c2ccccc2)c1=O	IL1B secr inh inconclusive
CN(C)c1ccc(/C=N/NC(=O)CN(c2cccc(Cl)c2)S(C)(=O)=O)cc1Br	IL1B secr inh -50.1
COc1ccc(OC)c(N(CC(=O)NCCSCc2ccc(C)cc2)S(C)(=O)=O)c1	SW480 rereplic inconclusive, MCF10A rereplic inconclusive, KB-V1 MDR tox inconclusive, IL1B secr inh -62
CN(C)CCNC(=O)/C(=C/c1ccc(-c2ccc(Cl)cc2Cl)o1)NC(=O)c1ccccc1	SW480 rereplic inconclusive, MCF10A rereplic 7.3µM, KB-V1 MDR tox inconclusive, KB-3-1 cytotox inconclusive, IL1B secr inh -67
O=C(Nc1ccc(N2CCN(Cc3ccccc3F)CC2)cc1)c1ccc([N+](=O)[O-])o1	SW480 rereplic inconclusive, MCF10A rereplic 2.06µM, KB-V1 MDR tox 14.6µM, KB-3-1 cytotox inconclusive, IL1B secr inh -102.5
COc1ccc2cc(C3CC(c4ccco4)=NN3S(=O)(=O)c3ccccc3)c(Cl)nc2c1 (stereo not drawn)	KB-V1 MDR tox 14.6µM, IL1B secr inh inconclusive
Cc1ccc(C(=O)NC(=S)Nc2cccc3c(C)cc(C)nc23)cc1	MCF10A rereplic inconclusive, KB-V1 MDR tox 15µM, KB-3-1 cytotox inconclusive
Cc1ccc(C)c(C(=O)NC2CC(C)(C)NC(C)(C)C2)c1	none
CC(C)(C)C(=O)N1CCN(S(=O)(=O)c2ccc3c(c2)OCCCO3)CC1	KB-V1 MDR tox inconclusive, KB-3-1 cytotox 15µM
Cc1onc(-c2ccccc2Cl)c1C(=O)OCC(=O)Nc1cccc(S(=O)(=O)N(C)C)c1	KB-V1 MDR tox 8.2µM, KB-3-1 cytotox inconclusive
COc1ccccc1CNC(=O)Cn1c(=O)ccc2cc(S(=O)(=O)N3CCCC3)ccc21	none (no result: SW480 rereplic, MCF10A rereplic, IL1B secr inh)
O=C(NCC[C@@H]1CC[C@@H](NS(=O)(=O)Cc2ccccc2)[C@@H](CO)O1)C1CC1	none (no result: SW480 rereplic, MCF10A rereplic)
CC(C)Oc1ccc(C(CCNCc2ccc(O)cc2)c2ccccc2)cc1 (stereo not drawn)	MCF10A rereplic inconclusive, KB-V1 MDR tox 18µM, KB-3-1 cytotox inconclusive, IL1B secr inh -91
CC(=O)c1cccc(NC(=O)COC(=O)[C@@H](NC(=O)OCc2ccccc2)C(C)C)c1	none
COc1ccc(CN(C)C(=S)Nc2ccc(Cl)cc2)cc1	MCF10A rereplic inconclusive
Cc1ccc(C2CN(C)C3(C(=O)Nc4ccccc43)C23COc2ccccc2C3=O)cc1 (stereo not drawn)	SW480 rereplic inconclusive, MCF10A rereplic inconclusive, KB-V1 MDR tox 21µM, KB-3-1 cytotox inconclusive
N#C/C(=C\c1ccc(Cl)cc1)C(=O)Nc1cccnc1	none
O=C(c1ccc(Cl)cc1)N1CCc2c([nH]c3ccccc23)C1C(F)(F)F (stereo not drawn)	MCF10A rereplic inconclusive
CCOc1c(Br)cc(CNC2CCCCCCC2)cc1OC	SW480 rereplic inconclusive, MCF10A rereplic 10µM, KB-V1 MDR tox inconclusive, KB-3-1 cytotox inconclusive, IL1B secr inh -94
CCCCCCC[C@@H](C/C=C/CCC(=O)N(C)C/C(=C/Cl)C/C(=C\C(=O)N1C[C@H](O)CC1=O)OC)OC	SW480 rereplic inconclusive, MCF10A rereplic inconclusive, IL1B secr inh -71
O=C1NC[C@H](Cc2ccccc2)N(C[C@H]2CCCN2C[C@H](Cc2ccccc2)N2C[C@H](Cc3ccccc3)N(CC3CCCCC3)C(=O)C2=O)C1=O	SW480 rereplic inconclusive, MCF10A rereplic inconclusive, IL1B secr inh -78
COc1cc(/C=C/C(=O)OCC(=O)NCc2ccco2)ccc1O	MCF10A rereplic inconclusive, KB-V1 MDR tox inconclusive, KB-3-1 cytotox 23µM
CCCCOc1ccc(/C=C/C(=O)OCC(=O)NC(=O)NCC(C)C)cc1OCC	KB-V1 MDR tox inconclusive
NC(=O)c1ccc(NC(=O)c2ccc(COc3ccccc3Br)cc2)cc1	none
O=C(CCN=C1NS(=O)(=O)c2ccccc21)OCc1nnc(-c2ccccc2)o1	none
Cc1ccc(NC(=O)CSC2=C(C#N)C(c3ccco3)C3=C(CC(C)(C)CC3=O)N2)cc1 (stereo not drawn)	SW480 rereplic inconclusive
O=C(NN=Cc1ccc2c(c1)OCO2)C1CC1	none
C=CCOc1ccc(CN(C)c2ccc(S(=O)(=O)N3CCN(C)CC3)cc2[N+](=O)[O-])cc1	MCF10A rereplic inconclusive, KB-V1 MDR tox 8.2µM, KB-3-1 cytotox inconclusive
Cc1[nH]c2ccccc2c1C(=O)CSC(=S)N1CCCCC1	KB-V1 MDR tox 13µM
Cc1ccc(C)c(NC(=O)c2ccc(S(=O)(=O)C(F)F)cc2)c1	none
COc1ccc(/C=C2/SC(=S)N(CCC(=O)N3CCN(C)CC3)C2=O)cc1	SW480 rereplic inconclusive, MCF10A rereplic inconclusive, KB-3-1 cytotox inconclusive, IL1B secr inh -84
O=C1CC(c2ccccc2)=C(c2ccccc2)C1c1ccccc1 (stereo not drawn)	SW480 rereplic inconclusive, MCF10A rereplic inconclusive, KB-V1 MDR tox 10µM, KB-3-1 cytotox inconclusive
CC(=O)NC12CC3CC(C1)CC(C(=O)N1CCN(c4ncccn4)CC1)(C3)C2	none
Cc1cc(C)c(-n2c(SCc3nc4ccccc4s3)n[nH]c2=O)c(C)c1	KB-V1 MDR tox inconclusive, IL1B secr inh -95
O=C(Nc1ccccc1N1CCOCC1)c1cc2ccccc2o1	KB-V1 MDR tox inconclusive
CC1Cc2ccccc2N1C(=O)c1ccc2snnc2c1 (stereo not drawn)	IL1B secr inh -87
NS(=O)(=O)c1cccc(NC(=O)COC(=O)CC2CC3CCC2C3)c1 (stereo not drawn)	MCF10A rereplic inconclusive
Cc1ccc(NC(=O)Cn2c(C)cc(C)c(C#N)c2=O)cc1	none (no result: SW480 rereplic, MCF10A rereplic, IL1B secr inh)
CN(C)CCNC(=O)c1ccc2nc(Cc3ccccc3)oc2c1	none (no result: SW480 rereplic, MCF10A rereplic, IL1B secr inh)
COc1ccccc1/C=C/C(=O)Nc1ccc2c(c1)OCCO2	SW480 rereplic 16µM, MCF10A rereplic 13µM, KB-V1 MDR tox 21µM, KB-3-1 cytotox 5.2µM, IL1B secr inh -58
Cc1ccc(-n2cnc3cc(NCc4cccs4)ccc32)cc1	KB-V1 MDR tox inconclusive, IL1B secr inh inconclusive
CC1CCC(C(=O)NC(C(=O)N2CCN(c3ccccn3)CC2)C(C)C)CC1 (stereo not drawn)	KB-V1 MDR tox 3.26µM
O=C(Cn1ncc2c3ccccc3n(Cc3ccccc3)c2c1=O)NCCCN1CCCCC1	none (no result: SW480 rereplic, MCF10A rereplic, IL1B secr inh)
CCCCn1c(N)c(N(CC)C(=O)c2cc3c(s2)CCCCC3)c(=O)[nH]c1=O	none
O=c1oc2ccccc2nc1/C=C(O)/C=C/c1ccc(F)cc1	MCF10A rereplic inconclusive

Source: PubChem
